Source: PubChem BioAssay (Sanford-Burnham Center for Chemical Genomics)
PPC-1+TRAIL kill: compounds killing PPC-1 cancer cells with TRAIL present (potentiator screen, no TRAIL-free arm) | cell killing (% activity), % at 4 µM or 5 µM | AID 1443 | PPC-1 cells + TRAIL, ATPLite viability luminescence | 220,000 compounds, 0.41% hits;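 active = cell killing above 50% in the first pass at 4 µM, then a duplicate retest at 5 µM averaging 50% or more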
SENP7 inh: blocks the human protease SENP7; recombinant SENP7, Z-RLRGG-aminoluciferin luminescence, 40 min; Q9BQF6; inhibition, % at 5 µM; AID 434973; 330,000 compounds, 1.5% hits;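 active = inhibition above about 50% at the single test dose, limit read from the data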
Target sequence (Q9BQF6 706-1050 limits assumed): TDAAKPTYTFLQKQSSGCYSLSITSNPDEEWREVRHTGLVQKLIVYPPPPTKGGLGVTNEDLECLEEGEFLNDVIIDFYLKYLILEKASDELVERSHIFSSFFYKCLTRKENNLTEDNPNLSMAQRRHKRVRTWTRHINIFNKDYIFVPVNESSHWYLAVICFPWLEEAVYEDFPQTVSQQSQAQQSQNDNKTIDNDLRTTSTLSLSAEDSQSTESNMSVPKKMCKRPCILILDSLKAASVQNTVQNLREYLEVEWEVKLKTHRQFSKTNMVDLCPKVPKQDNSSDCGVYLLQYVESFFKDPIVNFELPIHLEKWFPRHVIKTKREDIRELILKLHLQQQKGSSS
SENP8 block-1: SENP8 (human) protease inhibition | recombinant SENP8, Nedd8 substrate fluorescence | Q96LD8 | 360,000 compounds, 0.64% hits | inhibition, % at 20 µM; in the data active = inhibition mostly above about 40%, no sharp cut-off; inactive = mostly below about 27%
Target sequence (Q96LD8 whole entry, looked up): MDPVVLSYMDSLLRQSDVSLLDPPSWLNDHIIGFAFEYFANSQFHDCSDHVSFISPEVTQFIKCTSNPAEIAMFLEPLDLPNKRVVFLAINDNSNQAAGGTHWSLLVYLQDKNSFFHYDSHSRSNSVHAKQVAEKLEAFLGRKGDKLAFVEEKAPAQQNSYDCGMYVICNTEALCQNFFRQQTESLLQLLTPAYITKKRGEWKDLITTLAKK
SENP6 block: SENP6 protease inhibition; Q9GZR1; Recombinant SENP6 catalytic domain, aminoluciferin luminescence; inhibition, % at 10 µM; 330,000 compounds, 1.8% hits;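 active = inhibition above about 50% at the single tested dose, limit read from the data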
C8 TRAIL sens: caspase-8 TRAIL sensitization | NB7+C8 cells + TRAIL, ATPlite viability luminescence | inhibition (viability loss, TRAIL sensitization), % at 10 µM | 360,000 compounds, 1% hits;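 active = compounds causing at least 50% loss of cell viability in the single-dose screen, relative to plate controls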
SENP8 block-2: SENP8 protease inhibition | AID 2540 | 330,000 compounds, 1.2% hits | inhibition, % at 10 µM | purified SENP8, Z-RLRGG-aminoluciferin cleavage, luminescence | Q96LD8; in the data active = inhibition above about 50%
Each line names hits and unclear results; the compound was inactive in the other large screens. An excerpt weighted towards active compounds, which were near 3% of everything screened.

CC1(C)Nc2ccc(O)cc2-c2c1ssc2=S	SENP8 block-1 67.1
O=S(c1ccc2ccccc2c1)c1cnns1 (configuration not stated)	SENP8 block-1 44
Cc1ccc(NC(=O)Cn2ncc(Cl)c(Cl)c2=O)cc1S(=O)(=O)N1CCCCC1	C8 TRAIL sens 79 (no result: PPC-1+TRAIL kill)
O=C(CN1C2=NCCCN2c2ccccc21)c1ccc(Br)s1	SENP8 block-1 41
CCOC(=O)C1=C(O)C(=O)N(Cc2cccnc2)C1c1ccc(OC)cc1 (configuration not stated)	none
CCSc1nnc(NC(=O)c2ccccc2)s1	SENP6 block 53
Cc1cc(/C=N/N2CCN(C)CC2)c(C)n1-c1ccc(Cl)cc1	none
CNC(=S)N=Nc1c(O)[nH]c2ccc(C(C)C)cc12	SENP8 block-1 43.9 (no result: SENP7 inh, SENP6 block, SENP8 block-2)
CCCc1cc(=O)oc2c3c(cc(OCC(=O)N[C@@H](C)C(=O)O)c12)OC(C)(C)CC3	none (no result: PPC-1+TRAIL kill)
Cc1cc2ccccn2c1C(=S)NC(=O)c1ccccc1	none
CC(C)C[C@@H](CN1CCCC1CN1C(=S)NC[C@@H]1Cc1ccc(O)cc1)N1C[C@H](Cc2ccc(O)cc2)N(CC2CCCCCC2)C1=S (some centres not stated)	C8 TRAIL sens 53.2 (no result: PPC-1+TRAIL kill, SENP7 inh, SENP6 block, SENP8 block-2)
CN1C(=O)/C(=C2\SC(N)=NC2=O)c2ccccc21	SENP8 block-1 43
CC(Cl)C(=O)N1c2ccccc2CCc2ccccc21 (configuration not stated)	none (no result: PPC-1+TRAIL kill)
O=C(NC1CCS(=O)(=O)C1)c1cccc(Cl)c1 (configuration not stated)	none (no result: PPC-1+TRAIL kill)
N#C/C(=C\c1ccccc1)C(=O)N(c1ccccn1)C1CCCCC1	PPC-1+TRAIL kill 59.1
CSCCC(NC(=O)c1ccc(Cl)c([N+](=O)[O-])c1)C(=O)N1CCN(C/C=C/c2ccccc2)CC1 (configuration not stated)	C8 TRAIL sens 64.8 (no result: PPC-1+TRAIL kill)
Cc1ccc(-n2cnnn2)cc1Cl	none
C[C@H](CO)N1C[C@H](C)[C@@H](CN(C)C(=O)Nc2ccccc2)Oc2ncc(-c3ccc(C#N)cc3)cc2C1=O	none (no result: PPC-1+TRAIL kill, SENP7 inh, SENP6 block, SENP8 block-2)
CCOC(=O)/C(=C/c1ccc(N2CCC(c3ccccc3)=N2)cc1)C(C)=O	none (no result: SENP7 inh, SENP6 block, SENP8 block-2)
Cn1cnc(Sc2ncnc3nc[nH]c23)c1[N+](=O)[O-]	C8 TRAIL sens 62.3
CCSc1nnc(NC(=O)c2ccccn2)s1	SENP7 inh 60, SENP6 block 60
CC(=O)OC[C@]12CC[C@H]3[C@@](C)(CC[C@H]4C(C)(C)CCC[C@]34C)[C@@H]1CC(C1=CC(=O)OC1O)O2 (some centres not stated)	C8 TRAIL sens 84.4 (no result: PPC-1+TRAIL kill, SENP7 inh, SENP6 block, SENP8 block-2)
COc1cc(OC)cc(C(=O)NNC(=O)CCC(=O)c2cc(C)sc2C)c1	none (no result: PPC-1+TRAIL kill)
CCCc1ccc(-c2cc(C(=O)NCCc3ccc(S(N)(=O)=O)cc3)c3ccccc3n2)cc1	C8 TRAIL sens 57.9
COCCN(C(=O)c1ccc2ccccc2c1)c1c(N)n(Cc2ccccc2)c(=O)[nH]c1=O	none
CCOC(=O)c1cccc(NC(=O)Cn2c(CC(=O)N3CCCC3)nc3ccccc32)c1	SENP6 block 76.4 (no result: SENP8 block-1, C8 TRAIL sens)
O=C(Nc1cccc(-n2cnnn2)c1)c1cnccc1Cl	none (no result: PPC-1+TRAIL kill)
CC(=O)N(c1nnc(-c2ccc(C)cc2)s1)C1CCCC1	none (no result: PPC-1+TRAIL kill)
COc1ccc(N2CCN(CCNC(=O)CCCn3c(=O)[nH]c4cc(Cl)ccc4c3=O)CC2)cc1	SENP8 block-1 53
CN1CCN(c2ccc(-c3cccc(NC(=O)COc4ccccc4)c3)nn2)CC1	C8 TRAIL sens 64.4 (no result: PPC-1+TRAIL kill)
CC1CCN(CC(=O)Nc2ccc(N3CCCCCC3)cc2)CC1	none
CC(CC(=O)Nc1nnc(CC(C)(C)C)s1)c1ccccc1 (configuration not stated)	none (no result: PPC-1+TRAIL kill)
CCc1ccc(/C=C/C(=O)c2ccc(N3CCOCC3)cc2)cc1	none
COC[C@@H]1CCCN1[C@@H]1CS(=O)(=O)N[C@H]1COCc1ccccc1	none (no result: PPC-1+TRAIL kill, SENP7 inh, SENP6 block, SENP8 block-2)
Cn1nc(C(C)(C)C)cc1C(=O)N1CCCCC1c1cc(C(=O)Nc2ccccc2)no1 (configuration not stated)	none (no result: PPC-1+TRAIL kill, SENP7 inh, SENP6 block, SENP8 block-2)
Oc1ccc(-c2csc(Nc3ncccn3)n2)cc1	SENP7 inh 72, SENP8 block-2 56
Cc1ccc2c(c1)nnn2C1CCN(CC(=O)Nc2ccc(F)cc2)CC1	none
CCCC(=Nc1ccc(N)cc1)C1=C(O)C(C(=O)OC)C(C)(C)CC1=O (configuration not stated)	SENP8 block-1 80
O=C(O)COc1ccccc1/C=N/NC(=O)CSc1nnc(SCc2ccccc2)s1	SENP6 block 56.2
CCC(C(=O)N1CCOCC1)n1c2ccccc2c2nc(=O)cc(C)n21 (configuration not stated)	none (no result: PPC-1+TRAIL kill)
CCS(=O)(=O)N1CCC(NC(=O)C(Cc2cc(OC)ccc2OC)NC(C)=O)CC1 (configuration not stated)	none (no result: PPC-1+TRAIL kill)
CCCCNCCS(=O)(=O)NCc1ccc(OC)cc1	none (no result: PPC-1+TRAIL kill, SENP7 inh, SENP6 block, SENP8 block-2)
O=C(COC(=O)c1ccc(O)cc1)c1ccc2c(c1)OCCO2	SENP7 inh 57, SENP6 block 87, SENP8 block-2 70 (no result: PPC-1+TRAIL kill)
O=C(CCl)N1c2ccccc2CCc2ccccc21	C8 TRAIL sens 95 (no result: PPC-1+TRAIL kill)
CCC(N=c1cc(-c2ccc(OC)cc2)oc2ccc(C)cc12)C(=O)O (configuration not stated)	SENP6 block 52
O=C(CN1c2cccc3cccc(c23)S1(=O)=O)Nc1ccc(F)c(F)c1F	none (no result: PPC-1+TRAIL kill)
Cc1cc(=O)cc(C)n1-c1ccccc1Br	none (no result: PPC-1+TRAIL kill)
COc1ccccc1Nc1nnc(C)c(=O)[nH]1	none
COc1ccc(F)c(CN2CCC(n3nccc3NC(=O)C3CCOC3)CC2)c1 (configuration not stated)	none (no result: PPC-1+TRAIL kill)
COc1ccc(N=C(C)C2C(=O)c3ccccc3C2=O)cc1	C8 TRAIL sens 74 (no result: PPC-1+TRAIL kill, SENP7 inh, SENP6 block, SENP8 block-2)
Cc1cccc(OCc2nnc(SCC(=O)NCc3ccc4c(c3)OCO4)o2)c1	none (no result: PPC-1+TRAIL kill, SENP7 inh, SENP6 block, SENP8 block-2)
CC1CCc2cc(F)ccc2N1C(=O)CCl (configuration not stated)	C8 TRAIL sens 94 (no result: SENP7 inh, SENP6 block, SENP8 block-2)
CN(C)CCCN(C(=O)c1ccc(S(=O)(=O)N2CCc3ccccc3C2)cc1)c1nc2ccc(F)cc2s1	C8 TRAIL sens 85 (no result: PPC-1+TRAIL kill)
O=C(Nc1cc(S(=O)(=O)N2CCOCC2)ccc1N1CCCC1)c1ccc2c(c1)S(=O)(=O)c1ccccc1C2=O	none
CCCn1c(=O)c(C(=O)NNS(=O)(=O)c2ccc(Cl)cc2)c(O)c2ccccc21	none
Cc1nc(NC(=O)c2ccccc2)sc1-c1csc(Nc2ccc(F)cc2)n1	none (no result: SENP8 block-1, C8 TRAIL sens)
CCOc1cc(N2CCOCC2)c(OCC)cc1NC(=O)c1cnccn1	SENP8 block-1 32 (no result: PPC-1+TRAIL kill)
CC1(C)Oc2cc3oc(-c4cc(O)cc(O)c4)cc3cc2CC1O (configuration not stated)	C8 TRAIL sens 79.9 (no result: PPC-1+TRAIL kill)
COc1ccc(N(C(C)C(=O)N2CCC(Cc3ccccc3)CC2)S(C)(=O)=O)cc1 (configuration not stated)	none
